Several values for one entry are separate records, joined by “and”; a condition that tells them apart may be missing. Equal values may be shown once. Results filed as inconclusive are left out. Where a call stands in place of a potency, no number is given. Some structures have more than one record in an assay (separate samples or runs), and their calls can disagree. Activity calls are given as the source filed them. Unless noted, calls come from the whole dose curve; as a rule, active = well fitted curve in the direction sought with a large enough effect in the repeat runs; inconclusive = weak or mixed curves; inactive = no such curve, though single readings can be large; an effect the other way counts as inactive or inconclusive.
Tests used:
[1] = qHTS assay to identify small molecule antagonists of the retinoic acid receptor (RAR) signaling pathway (AID 1159552; note: nearly all actives have a fitted effect of over 50% in size; note: potency is the fitted concentration of half-maximal effect)
In short: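 Cells of the C3RL4 line were seeded, incubated overnight, then dosed with compounds in DMSO followed immediately by retinol (1 uM final). Six hours later luciferase detection reagent went in; signal was measured after 30 min at RT.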

[2] = qHTS assay to identify small molecule agonists of the retinoic acid receptor (RAR) signaling pathway (AID 1159553); note: potency is the fitted concentration of half-maximal effect
In short: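 Reporter readout comes from luciferase under RARE control in C3RL4 cells; compound exposure lasts 6 hr at 37 C in 5% CO2, and luminescence is recorded following a 30 min room-temperature incubation with reagent.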

[3] = qHTS assay to identify small molecule antagonists of the estrogen related receptor (ERR) signaling pathway from Tox21 library - cell viability counter screen (AID 1224834); note: nearly all actives have a fitted effect of over 30% in size; note: potency is the fitted concentration of half-maximal effect
In short: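 After 17.5 h of compound exposure at 37 C, ERR cells are incubated with CellTiter-Fluor for 30 min and fluorescence intensity serves as the viability measure.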

[4] = qHTS assay to identify small molecule antagonists of the estrogen related receptor (ERR) signaling pathway (AID 1224819; note: nearly all actives have a fitted effect of over 50% in size; note: potency is the fitted concentration of half-maximal effect)
In short: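 Luminescence readout (One-Glo, 30 min, RT) of ERR cell line after 18 h compound exposure at 37 C; cells seeded 2,000/well, pre-incubated 6 h, compounds pinned from DMSO stocks.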

[5] = qHTS assay to identify small molecule agonists of the estrogen related receptor (ERR) signaling pathway (AID 1224820)
In short: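 Quantitative HTS of the LOPAC library used NTP ERR reporter cells treated 18 h at 37 C. Signal is luminescence after One-Glo addition and a 30 min room-temperature incubation.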

[6] = tested on: estrogen-related receptor alpha (ERRalpha) with PGC-1alpha coactivator, human; assay: qHTS assay to identify small molecule antagonists of the estrogen related receptor signaling pathway with the pleiotropic PPARgamma coactivator (PGC) (AID 1224821; calls by dose curve; note: nearly all actives have a fitted effect of over 50% in size; note: potency is the fitted concentration of half-maximal effect)
In short: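 Quantitative HTS for antagonism: PGC/ERR cells received compounds after 6 h attachment and were incubated 18 h at 37 C, with luminescence (One-Glo) as the endpoint.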

[7] = qHTS assay to identify small molecule agonists of the estrogen related receptor signaling pathway with the pleiotropic PPARgamma coactivator (PGC) (AID 1224823)
In short: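 Cell-based luciferase assay in the NTP-supplied PGC/ERR line, 2,000 cells/well; 18 h compound exposure at 37 C, luminescence after One-Glo.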

[8] = qHTS assay to identify small molecule antagonists of the estrogen related receptor signaling pathway with the pleiotropic PPARgamma coactivator (PGC) cell viability counter screen (AID 1224822; note: potency is the fitted concentration of half-maximal effect)
In short: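 PGC/ERR cells were plated at 2,000 per well and allowed 6 h to settle before compound addition. Following 17.5 h at 37 C, CellTiter-Fluor reagent was added and fluorescence was read 30 min later.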

[9] = qHTS assay to identify small molecule antagonists of the estrogen related receptor (ERR) signaling pathway - cell viability counter screen (AID 1224818); note: series mostly up to about 46 µM
In short: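 After a 6 h pre-incubation, ERR cells were dosed by pin tool with compounds, positive/negative controls or DMSO alone. Following 17.5 h at 37 C and 30 min with CellTiter-Fluor, fluorescence was recorded.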

Structure (SMILES): O=C(Nc1ccc2[nH]ccc2c1)c1cc2cc(F)ccc2n1Cc1cccc(F)c1
- Potency [1]: 68.6 µM (active)
- Potency [2]: inactive
- Potency [3]: 61.1 µM (active)

Structure (SMILES): Cc1cc(SCc2sc(-c3ccc(C(F)(F)F)c(F)c3)nc2C)ccc1OCC(=O)O
- Potency [1]: inactive
- Potency [2]: inactive

Structure (SMILES): O=c1[nH]c2ccccc2n1C1CCN(CCCC(c2ccc(F)cc2)c2ccc(F)cc2)CC1
- Potency [1]: 61.1 µM (active)
- Potency [2]: inactive
- Potency [4]: 11.9 µM (active)
- outcome [5]: inactive
- Potency [6]: 16.2 µM (active)
- outcome [7]: inactive
- Potency [3]: 30.6 µM (active) and 26.6 µM (active)

Structure (SMILES): CC(=O)O[C@H]1CC[C@@]2(C)C(=CC[C@@H]3[C@@H]2CC[C@]2(C)C(=O)CC[C@@H]32)C1
- Potency [1]: inactive

Structure (SMILES): CCCCCCCCc1ccc(O)cc1
- Potency [1]: inactive
- Potency [8]: 52.4 µM (active)
- Potency [3]: 61.5 µM (active)

Structure (SMILES): CCCCCCCCCCCCCCC(Br)C(=O)O (stereo unspecified)
- Potency [1]: inactive
- Potency [2]: inactive
- Potency [3]: inactive

Structure (SMILES): Cc1cc(N=Nc2ccccc2C)ccc1N
- Potency [1]: inactive
- Potency [2]: 864 nM (active) and 1.22 µM (active)
- Potency [3]: 27.3 µM (active)

Structure (SMILES): CCCN(CC)CC1COC2(CCC(C(C)(C)C)CC2)O1 (stereo unspecified)
- Potency [1]: inactive
- Potency [2]: inactive
- Potency [3]: inactive

Structure (SMILES): CC(C)OC(=O)C(O)(c1ccc(Cl)cc1)c1ccc(Cl)cc1
- Potency [1]: 43.3 µM (active)

Structure (SMILES): N#CC(Cl)Cl
- Potency [1]: inactive
- Potency [2]: 47.3 µM (active)
- Potency [3]: inactive

Structure (SMILES): O=C(O)C1C2CCC(O2)C1C(=O)O (stereo unspecified)
- Potency [1]: inactive
- Potency [2]: inactive

Structure (SMILES): O=c1oc2ccccc2c(O)c1Cc1c(O)c2ccccc2oc1=O
- Potency [1]: inactive
- Potency [2]: inactive
- Potency [3]: inactive

Structure (SMILES): CC(C)CC(C)Nc1ccc(Nc2ccccc2)cc1 (stereo unspecified)
- Potency [1]: inactive
- Potency [2]: inactive
- Potency [3]: 60.1 µM (active)

Structure (SMILES): N#Cc1c(-c2ccc(Cl)cc2)[nH]c(C(F)(F)F)c1Br
- Potency [1]: 0.545 µM (active)

Structure (SMILES): CCC(C)c1cc([N+](=O)[O-])cc([N+](=O)[O-])c1OC(=O)C=C(C)C (stereo unspecified)
- Potency [3]: 27.3 µM (active)

Structure (SMILES): CC(O)C#N (stereo unspecified)
- Potency [1]: inactive
- Potency [3]: inactive

Structure (SMILES): c1ccc(OCC2CO2)cc1 (stereo unspecified)
- Potency [1]: inactive
- Potency [3]: inactive

Structure (SMILES): O=C(CCl)Nc1ccccc1
- Potency [3]: 30.6 µM (active)

Structure (SMILES): Cc1ccc(C(=O)Cl)cc1
- Potency [1]: inactive
- Potency [3]: inactive

Structure (SMILES): C[C@]12CC[C@H](O)C[C@H]1CC[C@@H]1[C@@H]2C[C@@H](O)[C@]2(C)[C@@H](C3=CC(=O)OC3)CC[C@]12O
- Potency [3]: 0.77 µM (active)

Structure (SMILES): CN(C)C(=S)S
- Potency [3]: 9.89 µM (active) and 3.83 µM (active) and 13.7 µM (active)

Structure (SMILES): CC(C)CBr
- Potency [1]: inactive
- Potency [3]: inactive

Structure (SMILES): CCCOCC(=Nc1ccc(Cl)cc1C(F)(F)F)n1ccnc1
- Potency [2]: inactive
- Potency [3]: 54.4 µM (active)

Structure (SMILES): O=[N+]([O-])c1cc([N+](=O)[O-])c2ccccc2c1
- Potency [2]: inactive
- outcome [9]: inactive
- Potency [4]: inactive
- outcome [5]: inactive
- Potency [6]: inactive
- Potency [8]: inactive
- outcome [7]: inactive
- Potency [3]: inactive

Structure (SMILES): C=CC(=O)OCCCCOC(=O)C=C
- Potency [3]: 54.5 µM (active)

Structure (SMILES): CC1(C)CC/C(=C/c2ccc(Cl)cc2)C1(O)Cn1cncn1 (stereo unspecified)
- Potency [2]: inactive
- outcome [9]: inactive
- Potency [8]: inactive

Structure (SMILES): CC(C)OC(=S)S
- Potency [3]: inactive

Structure (SMILES): CC(C)(O)c1cnn2c(-c3ccc(F)c(-c4c(F)cccc4C#N)c3)cnc2n1
- Potency [2]: inactive

Structure (SMILES): BrCC(Br)c1ccccc1 (stereo unspecified)
- Potency [1]: inactive
- Potency [3]: inactive

Structure (SMILES): CC(C)[C@H](C(=O)O[C@H](C#N)c1cccc(Oc2ccccc2)c1)c1ccc(Cl)cc1
- Potency [3]: inactive

Structure (SMILES): ClC(Cl)=C(Cl)Cl
- Potency [3]: inactive

Structure (SMILES): c1ccc2c(c1)OCC(C1=NCCN1)O2 (stereo unspecified)
- Potency [8]: inactive
- Potency [3]: 21.1 µM (active)

Structure (SMILES): Oc1c(Br)c(Br)c(Br)c(Br)c1Br
- Potency [2]: inactive

Structure (SMILES): Oc1ccc(C2(c3ccc(O)cc3)c3ccccc3-c3ccccc32)cc1
- Potency [3]: 68.6 µM (active)

Structure (SMILES): Clc1ccc(COC(Cn2ccnc2)c2ccc(Cl)cc2Cl)cc1 (stereo unspecified)
- Potency [1]: 50.8 µM (active) and 48.4 µM (active) and inactive
- Potency [3]: 45.3 µM (active) and 48.4 µM (active) and 26.6 µM (active)

— PubChem BioAssay (Tox21)
